Test results: PubChem BioAssay (Tox21)
Where “and” joins values, the source holds several entries; their conditions need not be identical. Equal entries are not always repeated. Records with an inconclusive call do not appear. A structure can be active in one record and inactive in another. Calls of active or inactive are those of the source. Unless noted, calls come from the whole dose curve; as a rule, active = well fitted curve in the direction sought with a large enough effect in the repeat runs; inconclusive = weak or mixed curves; inactive = no such curve, though single readings can be large; an effect the other way counts as inactive or inconclusive.

Tests used:
[1] = qHTS assay to identify small molecule antagonists of the estrogen related receptor (ERR) signaling pathway from Tox21 library - cell viability counter screen (AID 1224834); note: nearly all actives have a fitted effect of over 30% in size
Outline: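 Compounds in DMSO were pinned onto ERR cells that had been incubated for 6 h, and the plates were held at 37 C for 17.5 h. CellTiter-Fluor reagent was then added and fluorescence was measured after 30 min.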

[2] = molecular target: Luciferin 4-monooxygenase (Photinus pyralis) (UniProt P08659); assay: qHTS assay to identify small molecule inhibitors of firefly luciferase (AID 1224835); note: nearly all actives have a fitted effect of over 25% in size; note: potency is the fitted concentration of half-maximal effect
Sequence of Luciferin 4-monooxygenase (Photinus pyralis) (P08659 whole entry, looked up): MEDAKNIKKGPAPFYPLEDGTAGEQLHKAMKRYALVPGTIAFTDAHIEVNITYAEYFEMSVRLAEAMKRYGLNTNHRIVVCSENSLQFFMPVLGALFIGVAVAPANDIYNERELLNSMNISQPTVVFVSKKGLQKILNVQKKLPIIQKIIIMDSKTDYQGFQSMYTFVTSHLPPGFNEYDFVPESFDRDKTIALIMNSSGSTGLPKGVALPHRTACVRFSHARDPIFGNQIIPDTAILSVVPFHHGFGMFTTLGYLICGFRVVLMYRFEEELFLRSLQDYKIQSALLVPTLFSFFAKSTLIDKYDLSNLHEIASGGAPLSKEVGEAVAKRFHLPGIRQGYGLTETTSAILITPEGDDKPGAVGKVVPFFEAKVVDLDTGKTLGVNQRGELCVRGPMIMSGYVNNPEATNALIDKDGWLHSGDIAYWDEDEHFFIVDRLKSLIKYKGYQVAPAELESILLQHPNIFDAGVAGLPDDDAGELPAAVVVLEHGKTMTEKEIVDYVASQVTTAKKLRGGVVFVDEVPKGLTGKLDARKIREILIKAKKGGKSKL
Outline: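 Inhibition of purified Photinus luciferase is measured by luminescence. Substrate levels (D-luciferin, ATP) sit at their KM values. Each compound is tested in a concentration series.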

[3] = qHTS assay to identify small molecule agonists of the constitutive androstane receptor (CAR) signaling pathway - cell viability counter screen (AID 1224836); note: nearly all actives have a fitted effect of over 45% in size
Outline: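 Fluorescence from CellTiter-Fluor indicates live cells after 23 h exposure. The human hepatoma line expresses hCAR and a CYP2B6-2.2kb reporter. Incubation medium contains 0.75 uM PK11195 (final).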

[4] = qHTS assay to identify small molecule antagonists of the constitutive androstane receptor (CAR) signaling pathway - cell viability counter screen (AID 1224837); note: nearly all actives have a fitted effect of over 45% in size
Outline: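 Cells are seeded, rested 4 hr at 37 C/5% CO2, dosed with compound (15-point series) and 50 nM CITCO, incubated a further 23 hr, and then CellTiter-Fluor reagent is added before fluorescence is read. The line is HepG2 with stable hCAR and CYP2B6-2.2kb.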

[5] = molecular target: Nuclear receptor subfamily 1 group I member 3 (Homo sapiens) (UniProt Q14994); assay: qHTS assay to identify small molecule antagonists of the constitutive androstane receptor (CAR) signaling pathway (AID 1224838);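 note: HepG2 cells stably expressing hCAR with CYP2B6 luciferase reporter stimulated by CITCO; nearly all actives have a fitted effect of over 40% in size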
Sequence of Nuclear receptor subfamily 1 group I member 3 (Homo sapiens) (Q14994 whole entry, looked up): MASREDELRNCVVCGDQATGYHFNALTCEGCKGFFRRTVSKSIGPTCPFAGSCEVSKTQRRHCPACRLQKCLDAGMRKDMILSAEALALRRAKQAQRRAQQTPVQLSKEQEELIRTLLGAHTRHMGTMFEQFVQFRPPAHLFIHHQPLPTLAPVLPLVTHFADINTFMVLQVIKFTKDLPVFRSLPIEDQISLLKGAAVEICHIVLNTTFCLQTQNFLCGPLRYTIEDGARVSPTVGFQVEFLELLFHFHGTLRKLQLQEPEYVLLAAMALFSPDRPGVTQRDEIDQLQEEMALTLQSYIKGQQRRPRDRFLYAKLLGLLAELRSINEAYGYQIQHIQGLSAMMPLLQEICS
Outline: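 Luminescence from a CYP2B6-2.2kb promoter reporter in hCAR-expressing HepG2 cells reflects CAR signaling. Cells received compounds at 15 concentrations and 50 nM CITCO (final), then incubated 24 h at 37 C/5% CO2.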

[6] = molecular target: Nuclear receptor subfamily 1 group I member 3 (Homo sapiens) (UniProt Q14994); assay: qHTS assay to identify small molecule agonists of the constitutive androstane receptor (CAR) signaling pathway (AID 1224839); note: nearly all actives have a fitted effect of over 15% in size; note: potency is the fitted concentration of half-maximal effect;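 for activation: HepG2 cells stably carrying human CAR and a CYP2B6 luciferase reporter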
Outline: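 Stable hCAR/CYP2B6-2.2kb HepG2 line in DMEM with 10% FBS; compounds (15 concentrations) and 0.75 uM PK11195 final, 24 h at 37 C/5% CO2, then ONE-Glo luminescence after 30 min.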

[7] = qHTS assay to identify small molecule antagonists of the estrogen related receptor signaling pathway with the pleiotropic PPARgamma coactivator (PGC) from Tox21 10K library - cell viability counter screen (AID 1224840; active = well fitted cell-killing curve with a large enough effect in the repeat runs, not every such curve was filed as active; note: nearly all actives have a fitted effect of over 40% in size)
Outline: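 Cell viability is measured by CellTiter-Fluor fluorescence in PGC/ERR cells that receive compounds after a 6-hour attachment period and are then incubated 17.5 hours at 37 C.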

[8] = molecular target: Thyrotropin receptor (Homo sapiens) (UniProt P16473); assay: qHTS assay to identify small molecule agonists of the thyroid stimulating hormone receptor (TSHR) signaling pathway (AID 1224843; calls by dose curve; note: nearly all actives have a fitted effect of over 45% in size)
Sequence of Thyrotropin receptor (Homo sapiens) (P16473 whole entry, looked up): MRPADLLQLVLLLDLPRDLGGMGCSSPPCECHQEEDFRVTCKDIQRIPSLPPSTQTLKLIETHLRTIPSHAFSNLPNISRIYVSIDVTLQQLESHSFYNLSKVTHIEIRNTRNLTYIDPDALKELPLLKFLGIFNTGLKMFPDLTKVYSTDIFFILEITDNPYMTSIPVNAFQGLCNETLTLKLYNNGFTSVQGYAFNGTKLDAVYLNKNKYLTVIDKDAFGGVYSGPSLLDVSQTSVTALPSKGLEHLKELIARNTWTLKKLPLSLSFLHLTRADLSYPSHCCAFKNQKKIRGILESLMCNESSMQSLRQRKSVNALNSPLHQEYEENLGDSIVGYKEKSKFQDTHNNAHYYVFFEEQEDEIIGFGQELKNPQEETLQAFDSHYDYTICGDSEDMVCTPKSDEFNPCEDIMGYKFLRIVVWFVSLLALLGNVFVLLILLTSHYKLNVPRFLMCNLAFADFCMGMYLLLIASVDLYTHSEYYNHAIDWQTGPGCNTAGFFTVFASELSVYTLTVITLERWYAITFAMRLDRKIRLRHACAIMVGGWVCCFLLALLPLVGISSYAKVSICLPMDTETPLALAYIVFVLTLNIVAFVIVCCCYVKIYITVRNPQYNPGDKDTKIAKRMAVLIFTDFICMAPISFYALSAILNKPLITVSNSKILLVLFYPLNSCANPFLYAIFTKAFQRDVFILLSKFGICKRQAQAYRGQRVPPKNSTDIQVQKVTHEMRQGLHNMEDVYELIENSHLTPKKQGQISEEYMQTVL
Outline: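 Agonist activity read as cAMP rise via d2/cryptate HTRF competition, 1 h room-temperature detection, in HEK293 cells expressing TSHR. Fifteen-point titrations, each run in triplicate, with a 30 min room-temperature incubation beforehand.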

[9] = qHTS assay to identify small molecule agonists of the hypoxia (HIF-1) signaling pathway - cell viability counter screen (AID 1224844; calls by dose curve; note: nearly all actives have a fitted effect of over 50% in size)
Outline: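 Viability counter screen: HRE-bla ME-180 cells plated 5 hrs before compound addition, treated 17 hrs at 37C and 5% CO2, then CellTiter-Glo added after the FRET reporter read; luminescence after 30 min.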

[10] = qHTS assay to identify small molecule agonists of H2AX (AID 1224845; active = well fitted activation curve with a large enough effect in the signal ratio in the repeat runs, not every such curve was filed as active; the % refers to the signal ratio; note: potency is the fitted concentration of half-maximal effect)
Outline: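 Phospho-H2AX Ser139 measured by HTRF (ex 320 nm; em 665 and 620 nm) after 24 hr antibody incubation. Compounds, 15 concentrations, 0.76% DMSO, were applied to CHO-K1 cells for 3hr at 37C before lysis.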

[11] = qHTS assay to identify small molecule agonists of the hypoxia (HIF-1) signaling pathway (AID 1224846; active = well fitted activation curve with a large enough effect in the signal ratio in the repeat runs, not every such curve was filed as active; the % refers to the signal ratio)
Outline: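 Agonist mode reporter screen. ME-180 cells stably expressing bla under HRE control received test compounds in DMSO for 17 hrs (37C, 5% CO2), and beta-lactamase activity was then detected with the CCF4-AM FRET substrate.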

[12] = qHTS assay to identify small molecule agonists of H2AX - cell viability counter screen (AID 1224847; calls by dose curve; note: top concentration of the series differs between compounds; nearly all actives have a fitted effect of over 30% in size)
Outline: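 Viability of CHO-K1 (wild type) cells after 3 hr compound exposure was measured by CellTiter-Glo luminescence.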

[13] = qHTS RealTime-Glo MT Cell Viability Assay in HepG2 cells - 24 hour (AID 1224867); note: nearly all actives have a fitted effect of over 50% in size
Outline: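 HepG2 suspension premixed with RealTime-Glo reagents is plated at 600 cells per well and left 5 h at 37 C/5% CO2. Compounds in DMSO then go in, and bioluminescence reflecting viable cell number is recorded over 40 h.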

[14] = qHTS RealTime-Glo MT Cell Viability Assay in HEK293 cells - 32 hour (AID 1224868); note: top concentration of the series differs between compounds; nearly all actives have a fitted effect of over 50% in size
Outline: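 Reads taken at 0, 8, 16, 24, 32 and 40 h from the same wells. HEK293 cells (600/well) carried RealTime-Glo reagents from seeding, with compound added after a 5 h settle at 37 C.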

[15] = A CellTox Green Cytotoxicity Assay to monitor cytotoxicity in HEK293 cells - 0 hour (AID 1224869); note: nearly all actives have a fitted effect of over 50% in size
Outline: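 Dead-cell fluorescence measured kinetically: asymmetric cyanine dye, HEK293, 600 cells/well, 5 h settle, 23 nL cpd/DMSO, 37 C, reads 0–40 h every 8 h.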

[16] = qHTS assay to identify small molecule antagonists of the estrogen related receptor signaling pathway with the pleiotropic PPARgamma coactivator (PGC) from Tox21 10K library (AID 1224841; call rule not given here; note: potency is the fitted concentration of half-maximal effect)
Outline: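 Cells stably carrying the PGC/ERR reporter, seeded at 2,000 per well, received pin-transferred compounds 6 h post-plating. Exposure lasted 18 h at 37 C. Signal: One-Glo luminescence.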

[17] = qHTS assay to identify small molecule agonists of the estrogen related receptor signaling pathway with the pleiotropic PPARgamma coactivator (PGC) from Tox21 10K library (AID 1224842); note: nearly all actives have a fitted effect of over 15% in size; note: potency is the fitted concentration of half-maximal effect
Outline: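 Luminescence from One-Glo (30 min, room temperature) measured after PGC/ERR cells had 18 h at 37 C with pinned compound (23 nL in DMSO). Cells had been seeded at 2,000 per well and pre-incubated 6 h.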

[18] = qHTS assay to identify small molecule antagonists of the estrogen related receptor (ERR) signaling pathway from Tox21 library (AID 1224848); note: nearly all actives have a fitted effect of over 50% in size; note: potency is the fitted concentration of half-maximal effect
Outline: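 Luciferase luminescence (ONE-Glo, 30 min room temperature) was the read-out. Cells of the NTP-supplied ERR line, 2,000 per well, were given 6 h at 37 C before compound addition in DMSO and 18 h exposure at 37 C.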

[19] = qHTS assay to identify small molecule agonists of the estrogen related receptor (ERR) signaling pathway from Tox21 library (AID 1224849; calls by dose curve; note: nearly all actives have a fitted effect of over 15% in size); settings: ERR reporter cell line, ONE-Glo luciferase, 18 h
Outline: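 Quantitative HTS in agonist format: NTP ERR cell line, compounds transferred in DMSO after 6 h plating, 18 h incubation at 37 C, ONE-Glo luminescence endpoint.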

[20] = qHTS assay to identify small molecule agonists of the estrogen related receptor signaling pathway with the pleiotropic PPARgamma coactivator (PGC) (AID 1224823); note: potency is the fitted concentration of half-maximal effect
Outline: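 Luminescence from One-Glo reagent (30 min, room temperature) was read after 18 h compound treatment at 37 C of PGC/ERR cells plated 6 h beforehand; compounds delivered in DMSO by pin tool.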
% is set by controls: 0 for no effect and ±100 for the full control effect.

CCCCCCCCC
inactive: Potency [1] | Potency [2] | Potency [3] | Potency [4] | Potency [5] | Potency [6] | Potency [7] | Potency [8] | Potency [9] | Potency [10] | outcome [11] | Potency [12] | Potency [13] | Potency [14] | Potency [15]

CCCCC(CC)COC(C)=O (centres undefined)
inactive: Potency [1] | Potency [2] | Potency [3] | Potency [4] | Potency [5] | Potency [6] | Potency [7] | Potency [16] | Potency [17] | Potency [8] | Potency [9] | Potency [10] | outcome [11] | Potency [12] | Potency [18] | activity change, positive = activation ([19]; at 92.4 µM (top of the series)) 8.75% and 0.0839% | Potency [13] | Potency [15]

Oc1ccc(OCc2ccccc2)cc1
inactive: Potency [1] | Potency [3] | Potency [4] | Potency [5] | Potency [7] | Potency [8] | Potency [9] | outcome [11] | Potency [12] | Potency [13] | Potency [15]
active: Potency [2] 31.1 µM and 17.4 µM | Potency [6] 23.8 µM
22.1 µM (active) and inactive: Potency [10]

CC#C[C@]1(O)CC[C@H]2[C@@H]3CCC4=CC(=O)CCC4=C3[C@@H](c3ccc(N(C)C)cc3)C[C@@]21C
inactive: Potency [20] | Potency [5] | Potency [6] | Potency [7] | Potency [17] | Potency [8] | Potency [9] | outcome [11] | Potency [12] | activity change, positive = activation ([19]; at 42.5 µM (top of the series)) -53.3% | activity change, positive = activation ([19]; at 92.4 µM (top of the series)) -62.2% | Potency [13] | Potency [15]
active: Potency [16] 21.7 µM and 29.8 µM | Potency [18] 26.6 µM

O=c1c(-c2ccc(O)cc2)coc2cc(O)ccc12
inactive: Potency [1] | Potency [3] | Potency [4] | Potency [5] | Potency [7] | Potency [16] | Potency [8] | Potency [9] | Potency [10] | Potency [12] | Potency [18] | Potency [13] | Potency [15]
active: Potency [20] 20.3 µM | Potency [2] 24.9 µM and 12.6 µM | Potency [6] 15.2 µM and 10.9 µM | Potency [17] 24.1 µM and 27.3 µM | activity change, positive = activation ([19]; at 92.4 µM (top of the series)) 150% and 64.9%

NCc1cccc(CN)c1
inactive: Potency [1] | Potency [2] | Potency [3] | Potency [4] | Potency [5] | Potency [6] | Potency [7] | Potency [8] | Potency [9] | Potency [10] | outcome [11] | Potency [12] | Potency [13] | Potency [14] | Potency [15]

C=CC(=O)OCCCCCCCC(C)C
inactive: Potency [1] | Potency [2] | Potency [3] | Potency [4] | Potency [5] | Potency [6] | Potency [7] | Potency [8] | Potency [9] | Potency [10] | outcome [11] | Potency [12] | Potency [13] | Potency [15]
